According to PubChem BioAssay (EPA / NIEHS):
Activity calls are given as the source filed them. How the source made its calls: active means hit-call score of the fitted dose curve at least 0.9, where 1 is the maximum; inactive means score below 0.9.

Columns and labels:
[1] = ATG_CRE_CIS: Attagene CIS-FACTORIAL HepG2 Assay for human cAMP Responsive Element (CRE) binding protein 3 (AID 2282926); conditions: HepG2 CRE cis-reporter, Attagene multiplexed mRNA; actives raise or lower the signal
Outline: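 Readout: fluorescently labelled reporter transcripts resolved by capillary electrophoresis after RT-PCR, taken 24 h post-dosing in transfected HepG2. Endogenous transcription factor activity drives each cis-element reporter; gain or loss of signal fitted relative to DMSO control.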

[2] = target: CCAAT/enhancer-binding protein beta (Homo sapiens) (UniProt P17676); assay: ATG_C_EBP_CIS: Attagene CIS-FACTORIAL HepG2 Assay for human CCAAT/Enhancer Binding Protein (C/EBP) beta (AID 2282927); conditions: HepG2 Attagene cis-factorial transcription factor reporter; actives raise or lower the signal
Outline: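 HepG2 transiently transfected with multiplexed reporter units under cis-regulatory promoters reporting endogenous C/EBPb activity. After 24 h exposure, reporter mRNA assayed by RT-PCR, fluorescent labelling, HpaI digestion and capillary electrophoresis; bidirectional fitting versus DMSO.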

[3] = ATG_CMV_CIS: Attagene CIS-FACTORIAL HepG2 Assay for human CMV (Internal Marker) (AID 2282928); conditions: HepG2 CMV promoter reporter, transcription factor profiling; actives raise or lower the signal;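 further: endpoint acts as a background internal control marker rather than a target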
Outline: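 Fluorescence intensity of RT-PCR-derived reporter fragments, resolved by capillary electrophoresis, gives the signal. HepG2 liver cells bearing transfected cis-element reporters were treated 24 h; activity in either direction was fit relative to DMSO-treated controls.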

[4] = ATG_AP_2_CIS: Attagene CIS-FACTORIAL HepG2 Assay for human Activator Protein 2 (AP-2) (AID 2282932); conditions: HepG2 AP-2 cis-reporter, Attagene transcription factor profiling; actives raise or lower the signal
Outline: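 Liver-derived HepG2 line, cis-reporter system measuring endogenous factors; 24 h dosing; reporter mRNA detected by fluorescent RT-PCR and capillary electrophoresis.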

[5] = ATG_BRE_CIS: Attagene CIS-FACTORIAL HepG2 Assay for human Bone Morphogenetic Protein (BMP) Response Element (BRE) (AID 2282933); conditions: HepG2 BMP response element reporter, Attagene transcription factor profiling; actives raise or lower the signal
Outline: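 A HepG2 multiplex reporter system measured inducible reporter mRNA 24 h post-dosing. Detection: RT-PCR, 6-FAM primer extension, HpaI digestion, capillary electrophoresis. Activity fitted bidirectionally relative to DMSO.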

[6] = target: Transcription factor E2F1 (Homo sapiens) (UniProt Q01094); assay: ATG_E2F_CIS: Attagene CIS-FACTORIAL HepG2 Assay for human E2F Transcription Factor 1 (AID 2282935); conditions: HepG2 Attagene cis-reporter, E2F reporter RNA transcripts; actives raise or lower the signal
Outline: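 Liver-derived HepG2 cells expressing transfected promoter-driven reporter units received test chemical for 24 hours. Signal gains or losses were fitted bidirectionally against DMSO.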

[7] = ATG_E_Box_CIS: Attagene CIS-FACTORIAL HepG2 Assay for human Enhancer Box (E-box) (AID 2282936); conditions: HepG2 E-box cis-reporter transcription, actives raise or lower the signal
Outline: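 In this cell-based setup, HepG2 cells bearing transfected promoter-driven reporter units were exposed to chemicals for 24 h; reporter transcripts were amplified, 6-FAM-labelled, cut with HpaI and sized by capillary electrophoresis.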

[8] = ATG_M_61_CIS: Attagene CIS-FACTORIAL HepG2 Assay for M61 Transcription Factor (Internal Marker) (AID 2282937); conditions: HepG2 Attagene CIS-FACTORIAL M61 internal marker reporter; actives raise or lower the signal
Outline: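 Endogenous transcription factor activity in HepG2 is read through transiently transfected cis-element reporter units. After 24 h dosing, RNA undergoes reverse transcription, PCR and primer extension with 6-FAM before capillary electrophoresis; DMSO-referenced bidirectional fit.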

[9] = ATG_EGR_CIS: Attagene CIS-FACTORIAL HepG2 Assay for human Early Growth Response 1 (EGR1) (AID 2282938); conditions: HepG2 Attagene CIS-FACTORIAL EGR reporter mRNA; actives raise or lower the signal
Outline: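 Activity is taken as induction or loss of reporter mRNA versus DMSO, fitted bidirectionally. Transcripts from cis-regulated reporter units in transiently transfected HepG2 were measured after 24 h by RT-PCR with capillary electrophoresis.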

[10] = ATG_Ets_CIS: Attagene CIS-FACTORIAL HepG2 Assay for human Erythroblast Transformation Specific (ETS) (AID 2282941); conditions: HepG2 ETS cis-reporter transcription, actives raise or lower the signal
Outline: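 Multiplexed reporter transcript profiling: HepG2, 24 h treatment, total RNA to cDNA, PCR, 6-FAM labelling, HpaI cut, capillary electrophoresis. Gain- or loss-of-signal fitted against DMSO.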

[11] = ATG_FoxO_CIS: Attagene CIS-FACTORIAL HepG2 Assay for human Forkhead box O (FoxO) (AID 2282943); conditions: HepG2 Attagene cis-reporter, FoxO element, mRNA; actives raise or lower the signal
Outline: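 HepG2 cells transiently transfected with cis-element-driven reporter units report endogenous FoxO activity. After 24 h chemical exposure, reporter mRNA quantified by RT-PCR, fluorescent labeling, HpaI digestion and capillary electrophoresis; bidirectional fit versus DMSO.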

[12] = ATG_GLI_CIS: Attagene CIS-FACTORIAL HepG2 Assay for human Zinc Finger Protein GLI1 (AID 2282945); conditions: HepG2, Attagene cis-factorial reporter mRNA, GLI element; actives raise or lower the signal
Outline: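 Transiently transfected HepG2 cells report endogenous transcription factor activity via cis-element-driven reporter units. After 24 h compound exposure, reporter mRNA was measured by RT-PCR with capillary electrophoresis; bidirectional fitting against DMSO baseline.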

[13] = ATG_ISRE_CIS: Attagene CIS-FACTORIAL HepG2 Assay for human Interferon Regulatory Factor 1 (IRF1) binding to an Interferon-Stimulated Response Element (ISRE) (AID 2282948); conditions: HepG2 ISRE cis-reporter (Attagene), mRNA transcription readout; actives raise or lower the signal
Outline: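 Signal reflects induction or loss of ISRE-linked reporter mRNA in transiently transfected HepG2 cells after a 24 h treatment, detected by fluorescent RT-PCR fragments on capillary electrophoresis and normalised to DMSO.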

[14] = ATG_M_32_CIS: Attagene CIS-FACTORIAL HepG2 Assay for M32 Transcription Factor (Internal Marker) (AID 2282949); conditions: HepG2 Attagene cis-factorial M32 reporter, mRNA; actives raise or lower the signal;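 further: background control marker of the multiplexed CIS panel rather than a real target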
Outline: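 HepG2 human liver cells transiently transfected with cis-promoter-driven multiple reporter transcription units, dosed 24 h. Reporter mRNA quantified by RT-PCR, FAM-labelled primer extension, HpaI digest and capillary electrophoresis; bidirectional fit versus DMSO baseline.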

[15] = ATG_M_06_CIS: Attagene CIS-FACTORIAL HepG2 Assay for M06 Transcription Factor (Internal Marker) (AID 2282950); conditions: HepG2 Attagene CIS-FACTORIAL M06 internal marker reporter; actives raise or lower the signal
Outline: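 Cells (HepG2, transiently carrying cis-driven reporter units) receive chemical for 24 h before RNA isolation. Reporter cDNA is PCR-amplified, FAM-labelled by primer extension, HpaI-digested and sized on a capillary analyser.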

[16] = ATG_MRE_CIS: Attagene CIS-FACTORIAL HepG2 Assay for human Metal Responsive Element (MRE) (AID 2282954); conditions: HepG2 MRE cis-reporter transcription, Attagene multiplex; actives raise or lower the signal
Outline: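 Measured here is mRNA induction from an MRE cis-element reporter in HepG2 after 24 h, quantified by fluorescence of labelled RT-PCR products on capillary electrophoresis; gain- and loss-of-signal fits use DMSO as baseline.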

[17] = ATG_PXRE_CIS: Attagene CIS-FACTORIAL HepG2 Assay for human Pregnane X Receptor Element (PXRE) (AID 2282957); conditions: HepG2 Attagene CIS-FACTORIAL PXRE reporter, mRNA; actives raise or lower the signal
Outline: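 Read-out: fluorescence of reporter-specific RT-PCR products resolved by capillary electrophoresis, fitted bidirectionally relative to DMSO. Human HepG2 liver cells carried transfected cis-promoter reporter units and were exposed to chemicals for 24 h.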

[18] = ATG_Sox_CIS: Attagene CIS-FACTORIAL HepG2 Assay for human SRY-box transcription factor (SOX) (AID 2282960); conditions: HepG2 Attagene cis-factorial SOX reporter, mRNA; actives raise or lower the signal
Outline: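 Measures mRNA induction of a SOX1-associated reporter in HepG2 after 24 h dosing. Fluorescently labelled RT-PCR fragments are separated by capillary electrophoresis, and gain or loss relative to DMSO control is fitted.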

[19] = target: Transcription factor Sp1 (Homo sapiens) (UniProt P08047); assay: ATG_Sp1_CIS: Attagene CIS-FACTORIAL HepG2 Assay for human Specificity Protein 1 (Sp1) (AID 2282961); conditions: HepG2 Sp1 cis-reporter transcription, actives raise or lower the signal
Outline: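 Cells: HepG2, transiently transfected with cis-regulated multiplexed reporters. Exposure: 24 h. Detection: reporter transcripts amplified, fluorescently labeled, restriction-digested and sized by capillary electrophoresis. Analysis: bidirectional fit relative to DMSO.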

[20] = ATG_SREBP_CIS: Attagene CIS-FACTORIAL HepG2 Assay for human Sterol Regulatory Element Binding (SREBP) (AID 2282962); conditions: HepG2 Attagene cis-factorial SREBP reporter, mRNA; actives raise or lower the signal
Outline: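 Values derive from bidirectional curve fitting with DMSO as baseline. The underlying measurement is reporter mRNA from cis-element-regulated units in transiently transfected HepG2, quantified by RT-PCR and capillary electrophoresis after 24 h exposure.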

Measured: AC50

Sequence of Transcription factor E2F1 (Homo sapiens) (Q01094 whole entry, looked up): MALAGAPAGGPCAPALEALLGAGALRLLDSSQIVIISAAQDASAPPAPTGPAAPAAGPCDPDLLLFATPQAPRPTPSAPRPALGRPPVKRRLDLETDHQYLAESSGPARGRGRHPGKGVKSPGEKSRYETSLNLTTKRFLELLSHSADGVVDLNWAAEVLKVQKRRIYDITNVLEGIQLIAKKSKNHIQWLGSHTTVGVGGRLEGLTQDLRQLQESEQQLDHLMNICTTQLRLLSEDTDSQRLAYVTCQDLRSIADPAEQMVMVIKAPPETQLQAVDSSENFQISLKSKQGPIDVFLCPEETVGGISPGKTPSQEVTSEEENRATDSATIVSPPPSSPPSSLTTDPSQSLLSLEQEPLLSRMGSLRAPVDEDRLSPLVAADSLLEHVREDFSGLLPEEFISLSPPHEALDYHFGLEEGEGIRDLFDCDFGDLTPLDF
Sequence of CCAAT/enhancer-binding protein beta (Homo sapiens) (P17676 whole entry, looked up): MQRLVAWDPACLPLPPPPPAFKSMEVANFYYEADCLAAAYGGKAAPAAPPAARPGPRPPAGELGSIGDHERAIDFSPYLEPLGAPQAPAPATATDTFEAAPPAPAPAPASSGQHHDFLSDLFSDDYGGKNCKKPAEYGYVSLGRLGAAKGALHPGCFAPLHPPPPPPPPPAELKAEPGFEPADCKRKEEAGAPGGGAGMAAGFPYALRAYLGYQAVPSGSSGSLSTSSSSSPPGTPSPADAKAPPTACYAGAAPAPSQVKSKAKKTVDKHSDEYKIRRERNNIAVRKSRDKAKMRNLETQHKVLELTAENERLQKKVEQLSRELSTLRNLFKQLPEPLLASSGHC
Sequence of Transcription factor Sp1 (Homo sapiens) (P08047 whole entry, looked up): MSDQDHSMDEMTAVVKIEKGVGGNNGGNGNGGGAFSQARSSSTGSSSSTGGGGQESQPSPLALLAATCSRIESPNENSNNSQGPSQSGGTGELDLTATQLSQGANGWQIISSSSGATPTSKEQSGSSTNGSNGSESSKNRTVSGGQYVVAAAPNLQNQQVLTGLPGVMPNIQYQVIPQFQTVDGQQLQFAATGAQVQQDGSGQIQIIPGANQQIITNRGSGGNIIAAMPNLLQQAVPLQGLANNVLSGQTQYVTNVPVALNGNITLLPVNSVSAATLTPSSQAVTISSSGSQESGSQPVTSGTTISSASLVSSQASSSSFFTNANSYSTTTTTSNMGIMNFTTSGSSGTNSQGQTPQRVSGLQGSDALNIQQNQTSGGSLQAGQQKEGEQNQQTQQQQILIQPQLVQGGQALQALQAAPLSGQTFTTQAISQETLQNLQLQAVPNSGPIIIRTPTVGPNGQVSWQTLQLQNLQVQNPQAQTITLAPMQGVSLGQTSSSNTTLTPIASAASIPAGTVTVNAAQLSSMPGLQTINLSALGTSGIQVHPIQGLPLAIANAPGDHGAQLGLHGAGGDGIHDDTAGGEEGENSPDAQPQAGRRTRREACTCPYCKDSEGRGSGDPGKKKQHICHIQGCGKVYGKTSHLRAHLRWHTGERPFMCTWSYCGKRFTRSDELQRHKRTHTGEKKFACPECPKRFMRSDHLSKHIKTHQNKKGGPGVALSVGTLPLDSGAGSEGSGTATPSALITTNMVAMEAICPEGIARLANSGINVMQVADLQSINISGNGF

CCOc1ccc2c(c1)C(C)CC(C)(C)N2 (stereo not given)
inactive: [1] | [2] | [3] | [4] | [5] | [6] | [7] | [8] | [9] | [10] | [11] | [12] | [13] | [14] | [15] | [16] | [18] | [19] | [20]
active: [17] 2 µM

CC(C)n1c(/C=C/[C@@H](O)C[C@@H](O)CC(=O)O)c(-c2ccc(F)cc2)c2ccccc21
inactive: [1] | [2] | [3] | [4] | [5] | [6] | [7] | [8] | [9] | [10] | [11] | [12] | [13] | [14] | [15] | [16] | [18] | [19]
active: [17] 3.98 µM | [20] 0.284 µM

CC(C)CC(=O)CC(C)C
inactive: [1] | [2] | [3] | [4] | [5] | [6] | [7] | [8] | [9] | [10] | [11] | [12] | [13] | [14] | [15] | [16] | [17] | [18] | [19] | [20]

CCCC(=O)OC
inactive: [1] | [2] | [3] | [4] | [5] | [6] | [7] | [8] | [9] | [10] | [11] | [12] | [13] | [14] | [15] | [16] | [17] | [18] | [19] | [20]

Cc1ccnc(N)c1
inactive: [1] | [2] | [3] | [4] | [5] | [6] | [7] | [8] | [9] | [10] | [11] | [12] | [13] | [14] | [15] | [16] | [18] | [19] | [20]
active: [17] 44.6 µM

O=C1NC(=O)C2CC=CCC12 (stereo not given)
inactive: [1] | [2] | [3] | [4] | [5] | [6] | [7] | [8] | [9] | [10] | [11] | [12] | [13] | [14] | [15] | [16] | [17] | [18] | [19] | [20]

CCCCCC1CCCC(=O)O1 (stereo not given)
active: [17] 44.5 µM
inactive: [1] | [2] | [3] | [4] | [5] | [6] | [7] | [8] | [9] | [10] | [11] | [12] | [13] | [14] | [15] | [16] | [18] | [19] | [20]

CC1=C(CC(=O)O)c2cc(F)ccc2/C1=C\c1ccc(S(C)=O)cc1 (stereo not given)
inactive: [1] | [2] | [3] | [4] | [5] | [6] | [8] | [9] | [10] | [11] | [12] | [14] | [15] | [16] | [18] | [19] | [20]
active: [7] 43.4 µM | [13] 44.9 µM | [17] 5.37 µM

O=C(O)Cc1c[nH]c2ccccc12
inactive: [1] | [2] | [3] | [4] | [5] | [6] | [7] | [8] | [9] | [10] | [11] | [12] | [13] | [14] | [15] | [16] | [18] | [19] | [20]
active: [17] 35.4 µM
